In the library only some 3.4% were active in any assay of this set; here they are far more common.
HSF1 activator: increases HSF-1 driven luciferase reporter signal. NIH3T3-HGL HSF-1 luciferase reporter, MG132, 8 h; 100% = twice DMSO control signal. AID 504408. hit rate 1.7% among 300,000. activation, % at 9 µM;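 active = mean replicate activation of at least 50% with a set share of replicates each reaching 50%; inconclusive = only one of those two conditions met; inactive = mean below 50% and too few replicates reaching it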;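 also: 0% = median of the neutral control wells and 100% = twice that signal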
Vif imaging: blocks HIV Vif function; HEK293T cells, Vif self-association by quenched fluorescence, imaging, 24 h; inhibition, % at 7.49 µM; hit rate 0.35% among 340,000; AID 602346; in the data active = inhibition above about 50%, passing the limit was not always enough; inconclusive = no clear call, values can overlap the other calls; inactive = below about 31%
esBAF inh: inhibitors of esBAF chromatin remodeling in mouse ES cells. reporter increase, % at 12.5 µM. AID 602393. hit rate 2% among 350,000. Bmi1-luciferase knock-in reporter, 24 h; 100% = twice the neutral-well signal; in the data active = activation above about 40%; inconclusive = no clear call, values can overlap the other calls;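 also: 0% = median of the plate's neutral control wells and 100% = double that signal; a rise in the Bmi1 reporter signal indicates esBAF inhibition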
HSF1 inhib: HSF1 inhibition; NIH3T3-HGL HSE-luciferase, MG132-induced, luminescence 8 h; active compounds read low; activity change, negative = inhibition, % at 7.5 µM (by protocol); hit rate 0.77% among 300,000; AID 2098;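 active = more than half of replicate wells show activity change below -50%, luminescence cut by over half; inconclusive = some wells, but at most half, below -50%; inactive = no replicate well below -50%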;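 also: luciferase reports HSF-1 transcriptional activity via heat shock element; 0% = median of DMSO wells and -100% = zero luminescence signal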
Starred values were filed as active, the others as inactive; i = inactive; ? = inconclusive; / = not tested or not shown.

SMILES	HSF1 activator	Vif imaging	esBAF inh	HSF1 inhib
CCN(CC)C(=O)CN1C(=O)/C(=C/c2ccccc2)SC1=S	-68	0	8	-57*
C=CCn1c(COc2ccccc2)nc2ccccc21	11	-2	50*	8
COc1ccc(-c2cn3cc(Cl)ccc3n2)cc1OC	64*	0	69*	37
COCCNC(=O)C[C@H]1C[C@@H]2c3cc(NC(=O)Nc4ccc(F)cc4)ccc3O[C@@H]2[C@@H](CO)O1	/	/	3	/
Cc1ccc(-c2nc3ccccc3[nH]2)cc1NC(=O)c1ccc2c(c1)OCO2	88*	5	45*	34
CC(C)[C@@H](C)NC(=O)N(C)C[C@H]1OCc2ccccc2-c2ccccc2C(=O)N([C@@H](C)CO)C[C@H]1C	/	/	1	/
Cn1c(=O)[nH]c(=O)c2c1nc([N+](=O)[O-])n2Cc1ccccc1	155*	99*	/	153
CCCC[n+]1c(-c2ccc(Cl)cc2Cl)csc1Nc1ccccc1	24	-12	6	-2
Cc1ccc(C(=O)Nc2cccc(-c3ccc(N4CCOCC4)nn3)c2)cc1C	8	2	/	6
C[C@@H]1CN([C@@H](C)CO)C(=O)Cc2cc(NC(=O)C3CCCCC3)ccc2O[C@@H]1CN(C)C	/	/	-1	/
O=C(C[C@H]1CC[C@@H]2[C@H](COC[C@@H](O)CN2S(=O)(=O)c2ccccc2)O1)NCc1ccc(-c2ccccc2)cc1	/	/	1	/
Cc1ccc(S(=O)(=O)N(C)C[C@@H]2OCCCC[C@H](C)Oc3ccc(NC(=O)Cc4ccccc4)cc3C(=O)N([C@@H](C)CO)C[C@H]2C)cc1	/	/	1	/
CCCCCN(C(=O)CCC(=O)OCC(=O)NCCc1ccccc1)c1c(N)n(CCCC)c(=O)[nH]c1=O	/	-2	3	/
O=C(N/N=C/c1ccc2c(c1)OCCO2)c1ccncc1	-1	-11	/	1
O=C(Nc1cccc(Cl)c1)c1ccc(Cn2cc(Cl)cn2)cc1	53*	0	/	20
C[C@@H]1CN([C@H](C)CO)C(=O)c2cc(NS(=O)(=O)c3ccc(Cl)cc3)ccc2O[C@H]1CN(C)S(=O)(=O)c1cccs1	/	/	-1	/
O=C(Nc1cccnc1)Nc1ccc2c(c1)OCO2	1	20	42*	-2
CCN1C(=O)/C(=C\c2ccc(-c3cccc(C(=O)OC)c3)o2)SC1=Nc1ccc(C(=O)O)cc1	-1	/	/	1
OC(c1ccc(F)c(F)c1)c1nc(-c2cnc3ccccc3c2)cs1 (stereo unspecified)	/	2	51*	/
CC1CCCN(C(=O)CSc2nnc(-c3ccc(O)cc3)o2)C1 (stereo unspecified)	-65	-3	8	-57*
CCN(CC)c1ccc(NC(=O)c2cc3ccccc3o2)c(C)c1	7	2	45*	22
COc1ccc2nc3sc(C(=O)NCc4cccs4)c(N)c3cc2c1	55*	/	/	31
c1ccn2c(SCc3ccc4c(c3)OCO4)nnc2c1	-73	10	/	-65*
O=C(c1cc(COc2ccc(F)cc2F)on1)N1CC[C@@H]2CCCC[C@H]2C1	6	-9	6	-1
CN(C)CC(=O)N[C@H]1CC[C@H](CCn2cc(C3CCCC3)nn2)O[C@@H]1CO	/	/	10	/
SMILES	HSF1 activator	Vif imaging	esBAF inh	HSF1 inhib
COc1ccccc1S(=O)(=O)N1CC[C@@H]2[C@@H](CO)N(C)c3ccc(-c4ccccc4)cc3[C@@H]21	/	/	4	/
O=C(NC(=S)Nc1cnc2ccccc2c1)c1ccccc1	40	-1	/	9
Cc1ccc(S(=O)(=O)Nc2cccc3c2O[C@H](CN(C)C(=O)Nc2ccc4c(c2)OCO4)[C@@H](C)CN([C@H](C)CO)C3=O)cc1	/	/	49*	/
O=C(Nc1ccncc1)c1cc2ccccc2cc1O	261*	/	53*	232
Brc1cccc(Nc2nc(-c3cccnc3)cs2)c1	-3	-12	49*	10
COc1cccc(C2CC(c3ccccc3)n3ncnc3N2)c1 (stereo unspecified)	-82	11	-5	-77*
COc1ccc(NC(=O)Nc2ccc3c(c2)C(=O)N([C@@H](C)CO)C[C@H](C)[C@H](CN(C)Cc2ccc4c(c2)OCO4)OCCCC[C@H](C)O3)cc1	/	/	1	/
CCCSc1nnc(Sc2nnnn2-c2ccccc2)s1	123*	25	8	109
CCSc1nnc(NC(=O)c2ccc3nc[nH]c3c2)s1	/	4	91*	/
O=C(NCCc1ccccc1)Nc1ccc2c(c1)OCO2	62*	1	/	26
N#C/C(=C/c1cccnc1)c1ccccc1	11	3	9	-2
Cc1nnc(SCc2ccc3c(c2)OCO3)s1	14	12	51*	8
C/C(=N\NC(=O)c1c(Cl)c(C)nn1C)c1ccc(NC(=O)C2CCC2)cc1	10	25	-11	2
COc1ccc(NC(=O)CCS(=O)(=O)c2ccc3c(c2)CCN3C(C)=O)cc1	18	-5	-3	4
N/C(=N\OC(=O)c1ccc2ccccc2c1)c1ccccn1	-89	-2	-86	-85*
CSc1ccc(Cl)c(C(=O)OCC(=O)N(C)CCC#N)c1	59*	-5	/	19
Cc1csc(-c2coc3cc(O)cc(C)c3c2=O)n1	3	-14	60*	17
C[C@@H]1CCCCO[C@@H](CN(C)S(=O)(=O)c2ccccc2)[C@@H](C)CN([C@H](C)CO)C(=O)c2cc(NC(=O)NC3CCCCC3)ccc2O1	/	/	17	/
COc1ccc(-c2ccc3oc(-c4ccsc4)cc(=O)c3c2)cc1F	/	0	45*	/
O=C(Nc1ccc2c(c1)[C@H]1C[C@@H](CC(=O)N3CCCCC3)O[C@H](CO)[C@H]1O2)C1CCOCC1	/	/	-1	/
Clc1ccc(-c2csc(N3CCOCC3)n2)cc1	53*	0	/	24
COc1ccc(S(=O)(=O)N(C)C[C@@H]2OCCCC[C@H](C)Oc3ccc(N(C)C)cc3C(=O)N([C@H](C)CO)C[C@@H]2C)cc1	/	/	-19	/
COc1cn(-c2ccccc2)nc1C(=O)Nc1ccc(C)cc1	-2	-3	?	1
C[C@@H]1CN([C@@H](C)CO)C(=O)Cc2cc(NS(=O)(=O)c3ccccc3)ccc2O[C@@H]1CN(C)C(=O)Nc1ccc(C(F)(F)F)cc1	/	/	-5	/
CCONc1ncnc2nonc12	-4	5	-1	-7
SMILES	HSF1 activator	Vif imaging	esBAF inh	HSF1 inhib
CC(C)C(=O)Nc1ccc2c(c1)C(=O)N(C)[C@H]1CC[C@@H](CC(=O)NCCCN(C)C)O[C@H]1CO2	/	/	7	/
Cc1oc2ccc(NS(=O)(=O)c3ccc(C(C)(C)C)cc3)cc2c1C(=O)Nc1ccccc1	61*	1	-33	18
O=C(Nc1ccncc1)Nc1ccccn1	/	-5	-3	/
COC(=O)c1c(C)[nH]c(C(=O)CC#N)c1C	-14	1	-3	-1
C[C@@H]1CN([C@@H](C)CO)C(=O)Cc2cc(NC(=O)C3CCCCC3)ccc2O[C@H]1CN(C)S(C)(=O)=O	/	/	0	/
COc1ccc(NC(=O)Nc2cccc3c2O[C@@H](CN(C)C(=O)Nc2ccccc2)[C@H](C)CN([C@@H](C)CO)C3=O)cc1	/	/	1	/
